Assay outcomes as filed in PubChem BioAssay.
An excerpt weighted towards active compounds, which were near 1.6% of everything screened.
KCNQ2 block = rat KCNQ2 potassium channel inhibitors, primary screen, cell-based, CHO-K1, FluxOR thallium flux, B-score; 20 min; stronger effect = lower value; AID 2156, 2009; B-score at 10 µM; Potassium voltage-gated channel subfamily KQT member 2 (Rattus norvegicus), O88943; 310,000 tested, 1.1% active;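 active means fluorescence ratio B-score at most minus 3 library SDs, with starting brightness B-score within 2 library SDs, cut at about -5.5 in these data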
Target sequence (O88943 whole entry, looked up): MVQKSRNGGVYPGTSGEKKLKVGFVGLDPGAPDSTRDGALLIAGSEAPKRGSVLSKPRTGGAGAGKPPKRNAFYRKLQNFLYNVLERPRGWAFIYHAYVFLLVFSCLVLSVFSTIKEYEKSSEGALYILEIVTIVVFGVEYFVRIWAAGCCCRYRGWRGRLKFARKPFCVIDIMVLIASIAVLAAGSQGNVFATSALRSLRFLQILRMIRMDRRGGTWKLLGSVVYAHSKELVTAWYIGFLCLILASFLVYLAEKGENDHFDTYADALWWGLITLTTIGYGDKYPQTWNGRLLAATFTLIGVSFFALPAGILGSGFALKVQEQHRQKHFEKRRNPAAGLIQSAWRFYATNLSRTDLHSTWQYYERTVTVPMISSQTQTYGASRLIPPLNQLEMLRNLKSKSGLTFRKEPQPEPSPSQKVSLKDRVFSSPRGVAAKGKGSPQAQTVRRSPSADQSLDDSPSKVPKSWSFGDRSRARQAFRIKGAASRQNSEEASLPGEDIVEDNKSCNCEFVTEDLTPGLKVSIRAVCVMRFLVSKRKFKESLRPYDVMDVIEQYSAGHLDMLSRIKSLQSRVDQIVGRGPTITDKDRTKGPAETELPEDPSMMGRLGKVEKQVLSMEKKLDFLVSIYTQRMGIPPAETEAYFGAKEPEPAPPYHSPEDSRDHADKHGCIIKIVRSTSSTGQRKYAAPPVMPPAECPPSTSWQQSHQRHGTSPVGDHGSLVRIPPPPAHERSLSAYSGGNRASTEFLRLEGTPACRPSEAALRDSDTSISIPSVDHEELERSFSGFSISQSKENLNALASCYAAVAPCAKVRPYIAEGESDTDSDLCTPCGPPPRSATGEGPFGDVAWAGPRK
KCNQ2 enhance = potentiators of rat KCNQ2 potassium channel | CHO-K1 KCNQ2, FluxOR thallium flux fluorescence; stronger effect = higher value | B-score at 10 µM | 310,000 tested, 0.54% active | AID 2239, 2010;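 active means fluorescence ratio B-score at least 3 SD of library B-scores, with initial fluorescence B-score within 3 of them, cut at about 5.3 in these data; same plate scores as AID 2156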;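 further: B-score of peak minus minimum over baseline fluorescence ratio after K+ and Tl+ stimulus; positive B-score means potentiation of KCNQ2 with more thallium influx and brighter signal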
An asterisk follows results filed as active; i = inactive; . = no result given.

SMILES	KCNQ2 block	KCNQ2 enhance
COc1cccc(CN(C)C(=O)c2cc(-c3ccc(OC)c(OC)c3)nc3ccccc23)c1	-6*	-6
Cc1ccc(-c2nc(NC(=O)CSc3cc(C)c4ccccc4n3)ns2)cc1	i	.
CC1CCN(C(=O)CCC(=O)N2CC(C)Oc3ccccc32)CC1 (stereo unspecified)	i	.
CCCCc1ccc(NC(=O)CC(C)(C)C)cc1	i	14*
O=C(Cc1ccccc1)Nc1ncccn1	i	1.6
Cc1ccccc1OCC(=O)Nc1ccc(C)c(S(=O)(=O)N2CCCCCC2)c1	-6.1*	-6.1
CN(C)S(=O)(=O)c1cccc(NC(=O)CN2C(=O)NC3(CCc4ccccc4C3)C2=O)c1 (stereo unspecified)	i	1.4
CCOC(=O)C1=C(CNCc2ccccc2Cl)NC(=O)NC1c1ccc2c(c1)OCO2 (stereo unspecified)	i	.
CC(C)N1CCc2c(sc(NC(=O)c3cc(-c4cccs4)nc4ccccc34)c2C(N)=O)C1	-6.4*	-6.4
COc1ccc(CCNC(C(=O)Nc2cc(C)cc(C)c2)c2ccccc2)cc1 (stereo unspecified)	-8.1*	-8.1
O=C(NC(=O)N1CCN(c2ccc([N+](=O)[O-])cn2)CC1)c1c(Cl)cccc1Cl	i	.
Cc1cc(C)c2c(N)c(C(=O)c3ccccc3)sc2n1	i	.
Cc1cccc(-c2cc(C(=O)Nc3c(C)n(C)n(-c4ccccc4)c3=O)c3ccccc3n2)c1	-5.9*	-5.9
CCCNC(=O)COc1coc(CN2CCN(c3ccc(F)cc3)CC2)cc1=O	i	.
CCN(CC)S(=O)(=O)c1ccc(C(=O)NCC2CCCCC2)cc1	i	.
O=[N+]([O-])c1ccc(S(=O)(=O)N/N=C/c2ccsc2)cc1	i	0.79
O=C(C(=O)N1CCOCC1)c1cn(CCOc2ccccc2)c2ccccc12	i	.
CN1C(=O)C(C)(C)c2cc(S(=O)(=O)N3CCC(C(=O)NCc4ccccc4Cl)CC3)ccc21	i	0.12
Cc1ccc2c(Cl)cc(Cl)c(OCC(=O)NC(C)(C)C)c2n1	-7*	-7
CC(C)(C)c1csc(NC(=O)c2ccc3nccnc3c2)n1	i	3.9
Cc1ccc(C(=O)NC(=S)N(C)Cc2ccccc2)cc1	i	3.1
Fc1ccc(CNC2CCN(Cc3ccccc3)CC2)cc1	i	.
Cc1c(C(=O)N/N=C/c2cccnc2)sc(N)c1C#N	i	1.5
Cc1nc2scc(-c3ccccc3)c2c(=O)n1N	i	0.36
COc1ccc(C2=Nc3ccc(Br)cc3C(c3ccccc3)N2CC(=O)NN)cc1 (stereo unspecified)	i	7.8*
SMILES	KCNQ2 block	KCNQ2 enhance
CN(Cc1cn(C)nc1-c1ccccc1F)CC1CCCCO1 (stereo unspecified)	i	.
COc1cccc(-c2cc3nc4c(c(NCC(C)(C)CN(C)C)n3n2)CCCC4)c1	-7.7*	-7.7
O=C(CSC1=NS(=O)(=O)c2ccccc21)Nc1ccccc1	-6.4*	-6.4
COCc1nnc(NC(=O)c2ccccc2Oc2ccccc2)s1	-6.1*	-6.1
O=C(CCl)N(CCc1ccccc1)CCc1ccccc1	i	.
Cc1cc(Cl)ccc1NC(=O)CSc1nnc(-c2ccncc2)n1Cc1ccco1	i	1.6
CC(=O)Nc1cccc(NC(=O)CSc2ncc(-c3ccc(Cl)cc3)n2Cc2ccco2)c1	-6.6*	-6.6
CCC1Oc2ccc(C)cc2N(CC(=O)NCC2COc3ccccc3O2)C1=O (stereo unspecified)	i	.
C/C(=N\NC(=O)c1nc2ccccn2c1C)c1cc2ccccc2o1	i	0.96
C/C(=C\C(=O)c1ccccc1)Nc1ccc(Cl)c(Br)c1	i	0.64
Cc1[nH]c2ccc(C(=O)N3CCN(c4ccccc4Cl)CC3)cc2c1C	-6.5*	-6.5
COc1ccc(CC(=O)Oc2ccc(F)c(F)c2)cc1S(=O)(=O)N1CCOCC1	i	.
Cc1ccc2c(c1)N(C(=O)CCC(=O)NCc1ccccc1)CC(C)O2 (stereo unspecified)	i	.
COc1ccccc1CN1C(=O)CN(C2CCCCCC2)C(=O)C1c1ccc(F)cc1 (stereo unspecified)	-6.1*	-6.1
CN(CC(O)COc1ccccc1F)C1CCCCC1 (stereo unspecified)	i	0.14
CC1CCN(c2ccc(NC(=S)NC(=O)c3ccco3)cc2)CC1	i	3.9
COc1cc(C(=O)OCC(=O)Nc2ccc(C)cc2)cc(OC)c1OC	i	0.27
COc1ccc2c(C)cc(SCC(=O)Nc3nsc(-c4ccc(C)cc4)n3)nc2c1	-6.3*	-6.3
CC1CCC(NC(=O)c2cccc(S(=O)(=O)N3CCN(c4ccc(F)cc4)CC3)c2)CC1 (stereo unspecified)	i	1.1
